# NTR1 agonist: agonists of human NTR1, primary screen, imaging, U2OS cells, beta-arrestin-GFP, high content. 330,000 compounds, 0.17% hits. AID 493036, 2011. NTR1-U2OS beta-arrestin-GFP spot imaging, agonist mode. activation, % at 20 µM;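 active = activation at or above 40% of the spot to cytoplasm intensity ratio, with at least 20 cells analyzed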;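 also: 0% = DMSO without peptide and 100% = 100 nM NTR1 peptide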
# Target sequence (P30989 whole entry, looked up): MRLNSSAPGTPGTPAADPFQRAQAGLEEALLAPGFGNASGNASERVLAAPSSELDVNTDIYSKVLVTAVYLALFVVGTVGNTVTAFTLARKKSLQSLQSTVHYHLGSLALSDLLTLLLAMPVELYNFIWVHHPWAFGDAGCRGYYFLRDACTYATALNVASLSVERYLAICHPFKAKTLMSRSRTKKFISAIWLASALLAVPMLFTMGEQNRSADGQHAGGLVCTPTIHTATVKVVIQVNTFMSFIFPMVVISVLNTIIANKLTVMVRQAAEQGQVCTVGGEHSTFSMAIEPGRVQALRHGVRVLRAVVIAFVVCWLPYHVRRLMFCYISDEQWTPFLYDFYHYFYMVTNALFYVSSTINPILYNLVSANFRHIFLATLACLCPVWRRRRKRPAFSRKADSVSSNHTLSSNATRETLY
# 697 NFkB inh: inhibitors of PMA/ionomycin-induced NF-kB reporter, 697 cells, primary screen, B-cell NF-kB inhibitor project, cell-based, luminescence, uHTS | inhibition, % at 4 µM | AID 435022, 2010 | 697 B-cell NF-kB luciferase reporter, 16 h | 330,000 compounds, 0.33% hits; in the data active = inhibition above about 35%
# Mdm2 MdmX PPI: inhibitors of human Mdm2-MdmX association, primary screen, cell-based, luminescence, split luciferase, SaOS-2, uHTS | inhibition, % at 8 µM | SaOS-2 split-luciferase Mdm2/MdmX complementation | AID 485346, 2010 | 330,000 compounds, 3% hits;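 active = inhibition of at least 50% at 8 µM in the primary screen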
# Beta apoptosis: inhibitors of cytokine-induced beta cell apoptosis, primary screen, luminescence; INS-1E cytokine-induced death, ATP luminescence, 48 h; percent of positive-control rescue, neutral wells zero; protection from apoptosis, % (concentration not given with the values); 300,000 compounds, 0.8% hits;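 active = Every replicate reaches about 75%, or at least half do and their mean reaches it too, limit read from the data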;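 also: 0% = cytokine-treated negative control wells and 100% = positive control rescue; higher means more ATP so stronger rescue from cytokine killing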
# Jurkat NFkB inh: inhibitors of induced NF-kB luciferase reporter, primary screen, TCR NF-kB activation inhibitor project, cell-based, luminescence, uHTS | Jurkat, PMA/ionomycin-induced NF-kB luciferase reporter | 330,000 compounds, 0.53% hits | inhibition, % at 4 µM | AID 435003, 2010; in the data active = inhibition above about 50%
# A1 inh: caspase 3/7 activation in MEF A1-2A-BIM cells, primary screen, A1 inhibitor project, cell-based, luminescence, HTS; Caspase-Glo 3/7 luminescence, 3 h; percent of clofoctol response, vehicle zero; 330,000 compounds, 0.066% hits; caspase activation, % (no concentration beside the values);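 active = over half of replicate activation scores above 10%, or exactly half above 10 with the replicate mean above 10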
# Jurkat NFkB conf: PMA/ionomycin-induced NF-kB reporter inhibitors, Jurkat retest, confirmation, T-cell NF-kB inhibitor project, cell-based, luminescence, single concentration; Jurkat NF-kB luciferase, 16 h; inhibition, % at 4 µM; 2,700 compounds, 27% hits; shares compounds with Jurkat NFkB inh;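 active = inhibition reaching about 45% at 4 µM in either replicate, limit read from the data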;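 also: plate controls were PMA/ionomycin stimulated DMSO wells for no effect and unstimulated DMSO wells for full effect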
# * = called active by the depositor; · = no result shown. This is a sample that favours compounds with a hit; in the whole collection about 3.8% have one here.
SMILES,NTR1 agonist,697 NFkB inh,Mdm2 MdmX PPI,Beta apoptosis,Jurkat NFkB inh,A1 inh,Jurkat NFkB conf
CCc1nc2oc3ccccc3c(=O)c2c(=O)n1-c1ccccc1,1,-44,-150,3,-111,-1,·
O=C(Nc1cccnc1)c1ccc(COc2cc(Cl)ccc2Cl)o1,4,-1,0,-4,57*,0,8
C/C(=N\N1CCN(Cc2ccccc2Cl)CC1)c1ccc([N+](=O)[O-])cc1,0,-3,-11,6,51*,1,-7
CCCCOc1ccc(C(=O)NNC(=O)c2cnccn2)cc1OC,-2,13,45,30,0,1,·
CS(=O)(=O)N1CCc2cc(C(=O)Nc3ccc(COCC(F)(F)F)cc3)ccc21,4,-36,-36,7,-17,0,·
Cc1cccc(C(=O)OCC(=O)c2csc(N3CCCCC3)n2)c1[N+](=O)[O-],1,0,16,0,-9,1,·
COc1ccc(NC(=O)CN(c2ccccc2F)S(=O)(=O)c2ccc(C)cc2)cc1,-1,-8,22,-2,-2,1,·
CC(C)CN(C(=O)COC(=O)CSc1ccccc1)c1c(N)n(Cc2ccccc2)c(=O)[nH]c1=O,0,7,-3,-6,-3,2,·
Fc1ccccc1OCCSc1nnnn1-c1ccccc1,1,-160,-255,-4,-174,-2,-139
COc1cc(C(=O)N2CCN(c3cccc(C)c3C)CC2)cc(OC)c1OC,2,-42,35,23,63*,2,43
CCOC(=O)C(Cc1ccccc1)NC(=O)Cn1nnc(-c2ccc(SC)cc2)n1 (stereo not given),-1,-8,-10,-9,-9,2,·
C[C@H](CCC(=O)NCC(=O)O)[C@H]1CC[C@H]2C3[C@H](O)C[C@@H]4C[C@H](O)CC[C@]4(C)[C@H]3C[C@H](O)[C@]12C (stereo not given in full),-1,10,5,-5,9,0,·
O=C(NC1CCN(Cc2ccccc2)CC1)c1ccc2c(c1)[nH]c(=O)n2Cc1ccc(F)cc1,-1,-8,41,17,64*,0,35
O=[N+]([O-])c1ccc(N/N=C/c2ccccc2O)cc1,19,-33,-30,16,61*,-1,-31
O=C(CNc1ccc(Br)cc1)Nc1ccc(S(=O)(=O)N2CCCC2)cc1,11,19,32,-3,3,0,·
O=C(OC(C(=O)NC1CCCCC1)c1ccccc1F)c1ccco1 (stereo not given),-1,6,16,1,-7,0,·
O=C(O)c1ccc(-c2nc(-c3ccccc3)c(-c3ccccc3)[nH]2)cc1,1,1,12,-12,-3,0,·
Fc1ccc2[nH]c3c(NCc4ccccc4)ncnc3c2c1,10,22,46,59,9,3,·
COc1ccc(C2=CC(=O)CC(c3ccc(OC)cc3)C2)cc1 (stereo not given),0,-9,-32,0,-8,-1,·
Nc1nc(-c2cccnc2)nc2sc3c(c12)CCCC3,4,-158,-106,1,-159,-2,-53
COC(=O)CSc1nc2cc3c(cc2cc1C#N)OCO3,3,-183,-80,1,-202,-6,-102
CCN(CC)S(=O)(=O)c1ccc(OC)c(NC(=O)CCS(=O)(=O)Cc2ccccc2)c1,-1,-3,15,-1,1,1,·
COc1cc(OC)cc(C(=O)N/N=C/c2ccc(OC)c(COc3ccc(F)cc3)c2)c1,3,-41,30,10,52*,1,24
CC(NC(=O)Cc1ccc(S(=O)(=O)N2CCCCC2)cc1)c1ccccc1 (stereo not given),0,12,9,-3,-4,1,·
CC(C)NC(=O)C1CCN(S(=O)(=O)c2ccc(N3CCCC3=O)cc2)CC1,2,-6,23,1,79*,0,9
SMILES,NTR1 agonist,697 NFkB inh,Mdm2 MdmX PPI,Beta apoptosis,Jurkat NFkB inh,A1 inh,Jurkat NFkB conf
Cc1cc2nc(-c3ccc(SCC(=O)Nc4ccc(S(=O)(=O)NC5CC5)cc4)nc3)[nH]c2cc1C,3,-154,-160,4,-181,-4,-141
CC(=O)C[C@H](O)CC(=O)[C@@H]1OC(=O)CCCCC/C=C/Cc2ccccc21,-3,-10,3,-3,-10,2,·
Cc1ccc(NC(=O)Cn2c(=O)c3cccn3c3ccccc32)c(Cl)c1,13,-36,13,15,-2,2,·
O=C(COC(=O)c1ccccc1OC(F)F)Nc1ccc(N2CCCCC2)cc1,1,-15,2,·,-25,·,·
COC(=O)Cc1ccc2sc(-c3ccccc3)nc2c1,0,-93,-239,4,-156,-9,-99
N#C/C(=C\c1ccc(F)cc1)C(=O)Nc1ccccn1,0,7,-10,-1,-9,-1,·
CCN1CCN(C(=O)c2ccc3c(Cl)c4c(nc3c2)CCCC4)CC1,1,-22,25,-4,-13,2,·
COc1ccc(SC[C@H](Cc2ccccc2)N2CC[C@@H](NC(=O)OCc3ccccc3)CCC2=O)cc1,2,2,22,13,6,1,·
CCC1CCC/C1=N\NC(=O)c1ccccc1C (stereo not given),1,-16,-6,5,-34,0,·
CC(=O)Oc1ccc2oc(/C=C/N(C)C)c([N+](=O)[O-])c2c1,0,0,2,7,8,1,·
CCOc1ccc(-c2cc(CCCC(=O)NCCC(C)C)no2)cc1,-1,27,-5,-2,-25,1,·
[O-][n+]1onc2c1CCc1c-2nn(-c2ccccc2Cl)[n+]1[O-],2,-12,43,96*,59*,0,12
COc1ccc(-n2nnnc2/C=C\Nc2ccccc2C(=O)c2ccccc2)cc1,-2,-27,24,19,53*,0,9
C[C@@H]1CC[C@]2(C(=O)O)CC[C@]3(C)C(=CCC4[C@]56CC[C@@](O)(OC5)C(C)(C)C6CC[C@]43C)C2[C@H]1C (stereo not given in full),34,-5,29,3,1,1,·
Cc1cc(NC(=O)CSc2ccc(-c3nc4cc(C)c(C)cc4[nH]3)cn2)no1,22,-32,6,26,-175,0,-86
Cc1ccc2c(c1)N(C(=O)CSc1nncn1C)C(C)(C)c1ssc(=S)c1-2,-1,-1,3,-1,53*,-1,-31
O=C(Nc1ccc(N2CCCC2)c(Cl)c1)c1ccco1,0,-198,-128,·,-165,-5,-25
Nc1nc(SCC(=O)Nc2cc(Cl)c(Cl)cc2Cl)n[nH]1,-1,-37,-6,-3,-22,1,·
CN(Cc1ccccc1)C(=O)CSc1cc(=O)n(C)c2ccccc12,3,11,35,-1,7,0,·
CC1CCC(CN2CCN=C2Nc2ccccc2)CC1 (stereo not given),22,10,-2,1,13,0,·
